Laboratory results from PubChem BioAssay AID1159580 (chemical genetic matrix, 2015).
“And” between values parts separate entries of the source, which are not always exact repeats. Equal values may be shown once. The whole screen tested about 5,500 compounds, of which about 2,000 (36%) were called active. Inconclusive results (about 18%) are left out. No stated cut-off is given here; in the data, active means normalized growth mostly below about 0.91 (no sharp cut-off); inconclusive means no clear call, values can overlap the other calls; inactive means mostly above about 0.92. This is one part of the list. Where a SMILES comes first, the peptide text is derived from it.

Experiment: chemical genetic growth profiling, strain panel (AID 1159580);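 further: tested at 20 µM; growth read once vehicle control cultures reached saturation at 30 °C; 1 = growth at the plate median or of vehicle wells; lower values mean less growth of the strain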
Details: S. cerevisiae deletion strains, growth OD

Measured: normalized growth

CC(=O)N[C@@H](CC(=O)O)C(=O)N[C@@H](CCC(=O)O)C(=O)O (Ac-Asp-Glu-OH)
inactive: locus YAL013W, strain DEP1, hits give low values 0.996 | locus YAL021C, strain ccr4, hits give low values 1 | locus YAL026C, strain drs2, hits give low values 1.01 | locus YAL030W, strain snc1, hits give low values 1.01 | locus YBL061C, strain skt5, hits give low values 1 | locus YBR009C, strain hhf1, hits give low values 0.969 | locus YBR021W, strain FUR4, hits give low values 1.02 | locus YBR023C, strain chs3, hits give low values 1.01 | locus YBR171W, strain sec66, hits give low values 1 | locus YBR229C, strain ROT2, hits give low values 1.01 | locus YBR231C, strain swc5, hits give low values 0.997 | locus YBR279W, strain paf1, hits give low values 1 | locus YCL011C, strain gbp2, hits give low values 1 | locus YCL016C, strain dcc1, hits give low values 0.998 | locus YCL029C, strain bik1, hits give low values 0.989 | locus YCL061C, strain MRC1, hits give low values 1 | locus YCL069W, strain vba3, hits give low values 1 | locus YCR088W, strain abp1, hits give low values 1 | locus YDL005C, strain med2, hits give low values 1 | locus YDL035C, strain GPR1, hits give low values 1.01 | locus YDL040C, strain nat1, hits give low values 0.998 | locus YDL074C, strain BRE1, hits give low values 1.03 | locus YDL101C, strain DUN1, hits give low values 1.03 | locus YDL134C, strain PPH21, hits give low values 1.02 | locus YDL185W, strain tfp1, hits give low values 1 | locus YDL192W, strain arf1, hits give low values 0.996 | locus YDR001C, strain nth1, hits give low values 1 | locus YDR069C, strain doa4, hits give low values 1 | locus YDR101C, strain arx1, hits give low values 0.98 | locus YDR137W, strain rgp1, hits give low values 1.03 | locus YDR150W, strain NUM1, hits give low values 1.02 | locus YDR159W, strain sac3, hits give low values 0.983 | locus YDR162C, strain NBP2, hits give low values 1.02 | locus YDR195W, strain ref2 0.985 | locus YDR297W, strain sur2, hits give low values 0.996 | locus YDR318W, strain mcm21, hits give low values 0.981 | locus YDR334W, strain swr1, hits give low values 1.01 | locus YDR335W, strain msn5, hits give low values 1 | locus YDR388W, hits give low values 0.989 | locus YDR392W, strain spt3, hits give low values 0.898 | locus YDR502C, strain sam2, hits give low values 0.989 | locus YEL003W, strain gim4, hits give low values 1 | locus YEL037C, strain rad23, hits give low values 1.01 | locus YEL061C, strain CIN8 (second series), hits give low values 1 | locus YEL061C, strain CIN8, hits give low values 1.01 | locus YER015W, strain faa2, hits give low values 1 | locus YER016W, strain bim1, hits give low values 1 | locus YER110C, hits give low values 0.987 | locus YER111C, strain swi4, hits give low values 0.993 | locus YER155C, strain BEM2 (second series), hits give low values 1.01 | locus YER155C, strain BEM2, hits give low values 1.01 | locus YER167W, strain BCK2, hits give low values 1 | locus YFR010W, strain ubp6, hits give low values 1.01 | locus YGL078C, strain dbp3, hits give low values 0.993 | locus YGL086W, strain mad1, hits give low values 0.994 | locus YGL167C, strain pmr1, hits give low values 0.995 | locus YGL173C, strain kem1, hits give low values 1.01 | locus YGL227W, strain vid30, hits give low values 1 | locus YGL240W, strain doc1, hits give low values 0.987 | locus YGL248W, strain PDE1, hits give low values 1.02 | locus YGL253W, strain hxk2, hits give low values 1.02 | locus YGR078C, strain PAC10, hits give low values 1.01 | locus YGR135W, strain pre9, hits give low values 0.995 | locus YGR229C, strain SMI1, hits give low values 1.01 | locus YGR252W, strain gcn5, hits give low values 0.97 | locus YHR013C, strain ard1, hits give low values 0.977 | locus YHR027C, strain rpn1, hits give low values 1.01 | locus YHR030C, strain SLT2, hits give low values 1.01 and 0.999 | locus YHR079C, strain IRE1 (second series), hits give low values 0.992 | locus YHR079C, strain IRE1, hits give low values 0.99 | locus YHR094C, strain hxt1, hits give low values 0.985 | locus YHR129C, strain ARP1, hits give low values 1.01 | locus YHR142W, strain chs7, hits give low values 1.04 | locus YHR200W, strain rpn10, hits give low values 0.998 | locus YIL066C, strain RNR3, hits give low values 1.01 | locus YIL073C, strain SPO22, hits give low values 1 | locus YIL125W, strain kgd1, hits give low values 0.982 | locus YIR030C, strain dcg1, hits give low values 0.992 | locus YJL092W, strain hpr5, hits give low values 1.01 | locus YJL095W, strain BCK1 (second series), hits give low values 1 | locus YJL095W, strain BCK1, hits give low values 1.02 and 0.976 | locus YJL115W, strain asf1, hits give low values 0.999 | locus YJL129C, strain trk1, hits give low values 1.01 | locus YJL134W, strain LCB3, hits give low values 1.01 | locus YJL154C, strain vps35, hits give low values 1 | locus YJL164C, strain tpk1, hits give low values 1 | locus YJL166W, strain qcr8, hits give low values 1.01 | locus YJL168C, strain set2, hits give low values 0.99 | locus YJL187C, strain SWE1 (second series), hits give low values 1.01 | locus YJL187C, strain SWE1, hits give low values 1 | locus YJR043C, strain POL32, hits give low values 1.01 | locus YJR066W, strain TOR1, hits give low values 0.904
